# Measured values as given in PubChem BioAssay AID686971 (National Center for Advancing Translational Sciences (NCATS), 2013).
# In all, about 360,000 compounds went through this assay and about 7,500 (2.1%) were called active. Inconclusive results (about 8%) are left out. The sample holds actives, similar compounds and a random draw of the others, so the mix is not that of the screen. The call rests on the fitted dose curve; in most records, active means well fitted cell-killing curve with a large enough effect; inconclusive means small, poorly fitted or top-dose-only effect, or effect the other way, or another doubt; inactive means no such curve, though single readings can be large or run the other way.
# Experiment: qHTS for induction of synthetic lethality in tumor cells producing 2HG: qHTS for the HT-1080-IDH1KD cell line;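 on activity, negative = toxicity: 0% = DMSO wells and -100% = cell-free medium wells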
# Details: HT-1080 IDH1 knockdown viability, ATP luminescence, 48 h; series mostly up to 46.1 µM; activity, negative = toxicity: at the top concentration
# In short: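 Cytotoxicity counter-line: IDH1KD HT-1080, 48 h, CellTiter-Glo. Curves classed by r2, magnitude and activity.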
# Potency means the concentration at half of the fitted maximal effect.
SMILES,"activity, negative = toxicity",Potency
COc1ccc(CC(N)c2csc(NC(=O)Nc3ccc(C(C)C)cc3)n2)cc1 (configuration not stated),–,14.6 µM (active)
CC(C)n1ncc2c(C(=O)N3CCN(Cc4cccs4)CC3)cc(C3CC3)nc21,-11.7% (inactive),–
Cc1ccccc1-c1nc(NC(C)C)nc2cc(-c3ccccc3)sc12,-18.6% (inactive),–
COc1cccc(/C=N/NC(=O)c2[nH]nc3c2CCc2ccccc2-3)c1O,–,3.66 µM (active)
Fc1cccc(Cc2c(-c3cccc(Cl)c3)nc3ccc(Br)cn23)c1,-22.4% (inactive),–
CCN(c1ccccc1)S(=O)(=O)c1ccc(C(=O)Nc2nccs2)cc1,10% (inactive),–
CC1=C(C(=O)N(C(C)C)C(C)C)CC(CC(=O)NCC2CCCCC2)C(=O)N1Cc1ccccc1 (configuration not stated),-0.475% (inactive),–
CC(=O)Nc1ccc(S(=O)(=O)NNC(=O)CCc2ccccc2)cc1,-5.47% (inactive),–
O=C(Nc1ccccc1)c1ccccc1OCc1ccccc1,21% (inactive),–
COc1cccc(/C=C2\C=C(c3ccc(C)cc3)OC2=O)c1OC(C)=O,-10.6% (inactive),–
CO[C@@H]1CN(C)C(=O)c2cc(NC(=O)Nc3cc(F)ccc3F)ccc2OC[C@H](C)N(C(=O)c2ccccn2)C[C@@H]1C,5.07% (inactive),–
COC(=O)C[C@@H]1C=C[C@@H](NC(=O)c2ccc3c(c2)OCO3)[C@@H](CO)O1,23.1% (inactive),–
CC1=C(C(=O)N(C)C)CC(CC(=O)NCCc2ccccn2)C(=O)N1CCC1=CCCCC1 (configuration not stated),2.74% (inactive),–
CNC(=O)c1ccc(CN(C)C(=O)c2cc(C3CC3)nc3c2cnn3C(C)C)cc1,-15.6% (inactive),–
CC(=O)Oc1ccc(Cn2c(C)c(C(=O)NCc3ccc(C#N)cc3)sc2=O)cc1,-23% (inactive),–
Nc1ncnc2c1ncn2[C@@H]1O[C@H](CNC(=O)[C@H](N)Cc2cccnc2)[C@@H](O)[C@H]1O,21.4% (inactive),–

SMILES,"activity, negative = toxicity",Potency
COc1ccc(NC(=O)CNC(=O)Cc2ccccc2)cc1OC,-11.2% (inactive),–
CCN(CC)CCCSc1nc2ccccc2s1,11.7% (inactive),–
CCOC(=O)c1cc(-c2sc(NC(=O)c3ccccc3)nc2C)n(-c2ccc(Br)cc2)n1,-4.35% (inactive),–
CCn1cc(CN2CCC(C(=O)Nc3cccc(-c4cccc(Cl)c4)c3)CC2)c(C)n1,–,20.6 µM (active)
CC(C)(C)C1CCc2c(sc3nc(SCC(N)=O)nc(N)c23)C1 (configuration not stated),–,32.6 µM (active)
Oc1ccc(Br)cc1/C=N/Nc1ccccn1,–,6.51 µM (active)
CCc1ccccc1OCC(=O)Nc1nnc(C2CC2)s1,9.55% (inactive),–
COc1ccc(-c2nc(N)ncc2-c2ccc(Cl)cc2)c(O)c1,-6.82% (inactive),–
CCOc1ccc(CCN2C(=O)C(=O)N([C@@H](Cc3ccc(O)cc3)CN3CCC[C@H]3CN3C(=O)C(=O)NC[C@@H]3CC(C)C)C[C@@H]2Cc2ccccc2)cc1,0.229% (inactive),–
COC(=O)c1ccccc1N=NNc1ccc([N+](=O)[O-])cc1,5.48% (inactive),–
CCOC(=O)c1cc2cc(OC)ccc2n1C1CCN(C)CC1,-23.1% (inactive),–
CC(C)OC(=O)CC(=O)CC(O)c1cccc([N+](=O)[O-])c1 (configuration not stated),-12.4% (inactive),–
O=C(CCl)N(Cc1cccc([N+](=O)[O-])c1)c1cccc(Cl)c1,–,4.61 µM (active)
CN(C)c1nc(=Nc2cccc(Cl)c2)ss1,-2.12% (inactive),–
CCc1ccc(C2C(C#N)=C(N)Oc3n[nH]c(CC(=O)OC)c32)cc1 (configuration not stated),9.47% (inactive),–
CCOc1ccc(NS(=O)(=O)c2ccc(C(=O)NCC3CCCO3)cc2)cc1 (configuration not stated),3.49% (inactive),–
